The list is not random: actives were taken first. Their share in the collection is about 19%.
DT40 TDP1 CPT: qHTS for Inhibitors of human tyrosyl-DNA phosphodiesterase 1 (TDP1): qHTS in cells in presence of CPT; Potency, µM (doses to about 46.2 µM), for the others: at the top dose activity change, negative = growth inhibition, actives largely listed as inhibitors; chicken DT40 Tdp1-/-;hTDP1 cells + 20 nM CPT, ATP luminescence, 48 h; actives 12% (n = 420,000); also: potency is read from the fitted curve at half-maximal effect; nearly all actives have a fitted effect of over 55% in size
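Cell growth measured by CellTiter-Glo luminescence after a minimum 48 h, 37 C compound exposure with 20 nM CPT in Tdp1-knockout DT40 cells stably expressing hTDP1, seeded 400/well; qHTS titration format.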
DT40 TDP1 no CPT: qHTS for Inhibitors of human tyrosyl-DNA phosphodiesterase 1 (TDP1): qHTS in cells in absence of CPT; DT40 Tdp1-/- hTDP1 cells, no CPT, ATP luminescence, 48 h; AID 686978, 2013; actives 15% (n = 420,000); Potency, µM (series often up to 46.2 µM), for the others: top-dose activity change, negative = growth inhibition, actives largely listed as inhibitors; also: potency is read from the fitted curve at half-maximal effect; nearly all actives have a fitted effect of over 55% in size
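Cells were dispensed at 400 per well, compounds added by pin tool, plates incubated ≥48 hr at 37 °C, then CellTiter-Glo added for 30 min at room temperature before luminescence reading. Line: DT40 Tdp1-/- complemented with hTDP1; camptothecin omitted.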
IL1B secr inh: qHTS for Inhibitors of Inflammasome Signaling: IL-1-beta AlphaLISA Primary Screen. THP-1 LPS/ATP IL-1B secretion, AlphaLISA, 16 h; active compounds read low. activity change, % at 57.5 µM. actives 4.7% (n = 360,000). AID 743279, 2014; in the data active = activity change below about -50%; inconclusive = mostly about -30% to -49%
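THP-1 cells pretreated 1 hr with compounds (up to 57.5 uM final), then stimulated with LPS (250 ng/mL final) plus ATP (1.25 mM final); secreted IL-1B measured by AlphaLISA after 16 hr, decreased signal indicating inhibition.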
HT1080 IDH1KD tx: qHTS for induction of synthetic lethality in tumor cells producing 2HG: qHTS for the HT-1080-IDH1KD cell line. AID 686971, 2013. actives 2% (n = 360,000). HT-1080 IDH1 knockdown viability, ATP luminescence, 48 h. Potency, µM (titrated, usually from 46.1 µM), for the others: at the highest dose activity, negative = toxicity, most hits filed as cytotoxic;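 also: potency is read from the fitted curve at half-maximal effect; 0% = DMSO wells and -100% = cell-free medium wells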
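% activity derives from luminescence (CellTiter-Glo), normalised to DMSO and no-cell wells. HT-1080-IDH1KD cells, 750/well, had 48 h compound exposure at 37 °C.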
HT1080NT lethal: qHTS for induction of synthetic lethality in tumor cells producing 2HG: qHTS for the HT-1080-NT fibrosarcoma cell line; HT-1080-NT fibrosarcoma viability, CellTiter-Glo ATP luminescence, 48 h; Potency, µM (series often up to 46.1 µM), for the others: at the top dose activity, negative = less viability, most hits filed as cytotoxic; actives 1.6% (n = 360,000); AID 686970, 2013;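 also: NT is the 2HG producing partner of a matched IDH1 knockdown line; potency is read from the fitted curve at half-maximal effect; 0% = DMSO-treated cells and -100% = media-only wells without cells; nearly all actives have a fitted effect of over 55% in size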
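Fibrosarcoma NT cells, 750 per well in 5% FBS RPMI, were exposed to compound for 48 hours. Viability: CellTiter-Glo luminescence.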
* hit, by the source's call; i = inactive; u = inconclusive; x = no result shown; [ ] = another dose, or the depositor's remark. Unless noted, calls follow the shape of the dose curve; as a rule, active = well fitted curve in the direction sought with a large enough effect; inconclusive = small, poorly fitted or top-dose-only effect, or another doubt; inactive = no such curve, though single readings can be large; an effect the other way counts as inactive or inconclusive. Unless noted, % is scaled to controls: 0 for no effect and ±100 for the full control effect.

SMILES	DT40 TDP1 CPT	DT40 TDP1 no CPT	IL1B secr inh	HT1080 IDH1KD tx	HT1080NT lethal
CCC(CC)N1CCN(C(=O)Cc2ccccc2)CC1	-1%	0%	36	3%	11%
COc1ccc(CCNC(=O)c2c(N)n(CCN3CCOCC3)c3nc4ccccc4nc23)cc1	21µM*	18µM*	u	5%	-1%
COCCCn1c(N)c(C(=O)OC(C)COC)c2nc3ccccc3nc21 (configuration not stated)	-8%	-17%	-20	-3%	-4%
COc1ccc(OCCn2c(NC(=O)c3ccc(OC)cc3)nc3ccccc32)cc1	18µM*	16µM*	x	x	x
COC(=O)C1=C(c2cccc(OCc3ccccc3)c2)C[C@@H]2CC[C@H]1N2C(=O)NCc1ccc2[nH]ccc2c1	u	u	0	-11%	-5%
COC(=O)C1=C(c2ccc(OC(F)(F)F)cc2)C[C@@H]2CC[C@H]1N2C(=O)N1CCOCC1	2.6µM*	1.8µM*	0	2%	-18%
CCCCC/C=C\C/C=C\CCCCCCCC(=O)NCCO	3%[4.12 µM]	-2%[4.12 µM]	x	x	x
CN1c2ccc([N+](=O)[O-])cc2CC2(C(=O)NC(=O)N(c3ccccc3)C2=O)C1c1ccccc1 (configuration not stated)	13µM*	18µM*	19	-10%	-8%
S=C(NCc1ccccc1)NCC1COc2ccccc2O1 (configuration not stated)	-12%	-1%	50	u	u
CC1(C)C(=O)[C@@H]2OC2[C@@]2(C)C1CC(O)[C@]1(C)C2CC[C@@]2(C)C(c3ccoc3)OC(=O)C3OC312 (some centres not stated)	-26%	u	x	x	x
CCc1ccc(-c2nc(CSCC(=O)N3CCN(c4ccc(F)cc4)CC3)c(C)o2)cc1	21µM*	u	x	x	x
Cc1cc(Cl)ccc1C(=O)C1CCCN(C2CCSCC2)C1 (configuration not stated)	26µM*	21µM*	-28	-27%	-17%
CCCCNC(=O)Nc1ccc(C(O)(C(=O)OCC)C(F)(F)F)cc1 (configuration not stated)	-4%	-22%	17	9%	-4%
CCC(C)NC(=O)c1c(N)n(CCCOC)c2nc3ccccc3nc12 (configuration not stated)	-6%	u	u	-4%	-4%
O=C(Nc1ccc(OC(F)(F)F)cc1)Oc1ccccc1N1CCCCC1	u	u	-7	1%	9%
CC1CN(c2ccccc2)NC1=O (configuration not stated)	13µM*	u	8	-1%	-1%
C[C@]12CC[C@H]3[C@@H](CC=C4C[C@@H](O)CC[C@@]43C)[C@@H]1CC[C@@H]2O	-3%	-24%	x	x	x
O=C1NC(=O)C2(Cc3cc([N+](=O)[O-])ccc3N3CCN(C(=O)c4ccccc4)CC32)C(=O)N1 (configuration not stated)	8%	-22%	6	-3%	1%
C#CC(C)(O)CC (configuration not stated)	19%	22%	x	x	x
COc1ccc(C(=O)C2CCCN(Cc3ccon3)C2)c(OC)c1 (configuration not stated)	u	u	13	8%	7%
N[C@@H](Cn1cc(I)c(=O)[nH]c1=O)C(=O)O	9%	-4%	x	x	x
CC(=O)N1N=C(c2c(O)n(C)c(=O)n(C)c2=O)CC1c1ccccc1 (configuration not stated)	u	15µM*	77	u	-23%
CCCCCn1c(=O)c(C(=O)NCc2ccccc2Cl)c(O)c2ccccc21	u	u	-2	10%	16%
COc1ccc2c3c1O[C@H]1[C@H](O)CC[C@H]4[C@@H](C2)N(C)CC[C@@]341	10%[92.5 µM]	11%[92.5 µM]	x	x	x
COc1ccc(CC(N)c2csc(NC(=O)Nc3ccccc3Oc3ccccc3)n2)cc1 (configuration not stated)	u	16µM*	u	u	15µM*
SMILES	DT40 TDP1 CPT	DT40 TDP1 no CPT	IL1B secr inh	HT1080 IDH1KD tx	HT1080NT lethal
c1ccc(-c2nn(-c3ccccc3)[n+](-c3ccccc3)n2)cc1	0.58µM*	0.41µM*	15	u	-16%
O=P(Oc1ccccc1)(Oc1ccccc1)C(Nc1ccccc1)c1ccccc1 (configuration not stated)	u	16µM*	0	-10%	-27%
O=C(CF)NC(NC(=S)Nc1cccc([N+](=O)[O-])c1)C(Cl)(Cl)Cl (configuration not stated)	21µM*	u	-19	7%	4%
CCOP(=O)(OCC)/C(C#N)=C/c1ccc(-c2ccc(F)cc2F)o1	15µM*	u	u	-12%	-19%
Cc1cc(OCCCC(=O)NCc2cccs2)ccc1Cl	1%	-27%	-1	-5%	10%
COc1ccc(CNCCC(c2ccc(OC(C)C)cc2)C(C)C)cc1OC (configuration not stated)	u	16µM*	-98*	u	u
Cc1ccc(-c2nn(C)c(=O)c3ccccc23)cc1CNC(=O)/C=C/c1ccccc1	-24%	u	-20	-20%	-7%
CC(C)c1ccc(C2NCc3ccccc3-n3cccc32)cc1 (configuration not stated)	u	21µM*	-10	0%	-13%
COC(=O)C1=C(c2ccc(F)cc2F)C[C@@H]2CC[C@H]1N2C(=O)NCc1ccc(F)cc1	u	u	-6	0%	-1%
O=C(Cc1cccs1)N1CCC2(CC1)OCCO2	3%	4%	6	0%	-1%
O=C1CNC(c2ccccc2Cl)c2cc(Br)ccc2N1 (configuration not stated)	-10%	8.2µM*	-5	-6%	-19%
CCn1c(O)c(/C=N/NC(=O)c2ccncc2)c(=O)[nH]c1=S	-7%	-13%	-10	-7%	-6%
O=C(OCc1c(-c2ccccc2)ncc2ccccc12)c1ccc(C(F)(F)F)cc1	u	5.8µM*	18	7%	8%
COC(=O)C1=C(c2ccc(OC(F)(F)F)cc2)C[C@@H]2CC[C@H]1N2C(=O)N1CCCC1	1.8µM*	1.8µM*	-1	-8%	u
Cc1ccc(N2C(=O)NC(=O)/C(=C/c3cnn(-c4ccc(C)cc4)c3)C2=O)cc1	16µM*	18µM*	-10	-2%	-5%
CCOc1cc(CN2CCN(C(=O)Cc3ccccc3)CC2)ccc1OC	-25%	u	0	-5%	1%
O=Cc1ccco1	7%	3%	x	x	x
CCOC(=O)[C@@H]1[C@H]2COc3ccc(Br)cc3[C@H]2N2C(=O)N(c3cccc(C)c3)C(=O)[C@]12C	u	u	7	6%	8%
CCC(=NCc1ccco1)c1c(O)[nH]c(=O)[nH]c1=O	2%	4%	11	4%	5%

Compound activity: PubChem, National Center for Advancing Translational Sciences (NCATS)
